# Columns and labels:
# Assay in all cases: yeast three-hybrid, YBZ-1, SC-Leu-His + 0.5 mM 3-AT, 4 days
# Conditions in all cases: tags: N-Gal4 AD-HA kept; label: inside an RPR1-promoter hybrid RNA with tandem MS2 sites; ssRNA
# [1] = biological target: PUM1 PUF domain R3-RTC (Homo sapiens, UniProt Q14671 828-1176, C935R;R936T;Q939C)
# Summary of the method: (§1)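 Repeat regions from input (SC-Leu) and selection (SC-Leu-His + 0.5 mM 3-AT) plates were PCR-amplified and Illumina-sequenced after four days of growth. The cells were strain YBZ-1 with a LexA–MS2 coat fusion and a HIS3 reporter, co-expressing Pumilio-1 PUF domain libraries and matching RNA elements from a centromeric plasmid. The interaction score is the log change in variant frequency from input to selection, taken in log2 with a pseudocount of 1 for absent variants.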
# [2] = biological target: T1, PUM1 PUF domain R6-AWG (Homo sapiens, UniProt Q14671 828-1176, N1043A;Y1044W;Q1047G)
# T1 sequence: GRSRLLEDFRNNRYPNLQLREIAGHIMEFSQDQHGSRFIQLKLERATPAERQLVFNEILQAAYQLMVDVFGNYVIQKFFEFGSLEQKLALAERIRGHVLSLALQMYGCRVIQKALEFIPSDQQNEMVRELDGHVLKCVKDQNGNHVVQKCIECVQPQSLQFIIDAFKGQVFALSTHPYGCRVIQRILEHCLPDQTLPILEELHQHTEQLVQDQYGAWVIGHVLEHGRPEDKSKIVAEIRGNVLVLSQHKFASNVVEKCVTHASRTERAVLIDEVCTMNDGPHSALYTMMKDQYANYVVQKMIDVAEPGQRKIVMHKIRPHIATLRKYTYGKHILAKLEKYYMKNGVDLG
# Summary of the method: as §1
# [3] = biological target: PUM1 PUF domain R8-RYD (Homo sapiens, UniProt Q14671 828-1176, N1122R;Q1126D)
# Summary of the method: as §1
# [4] = biological target: PUM1 PUF domain R8-LHR (Homo sapiens, UniProt Q14671 828-1176, N1122L;Y1123H;Q1126R)
# Summary of the method: as §1
# [5] = biological target: PUM1 PUF domain R8-DYC (Homo sapiens, UniProt Q14671 828-1176, N1122D;Q1126C)
# Summary of the method: as §1
# [6] = biological target: PUM1 PUF domain R5-CHM (Homo sapiens, UniProt Q14671 828-1176, R1008H;Q1011M)
# Summary of the method: as §1
# [7] = biological target: PUM1 PUF domain R2-QWL (Homo sapiens, UniProt Q14671 828-1176, N899Q;Y900W;Q903L)
# Summary of the method: as §1
# [8] = biological target: PUM1 PUF domain R2-RKV (Homo sapiens, UniProt Q14671 828-1176, N899R;Y900K;Q903V)
# Summary of the method: as §1
sequence,measurement,setting,value
GGCUAGAACUAGUGGAUCCCCCGGCGCCCGGCGGCUCGAGCCCGGGUAAGUGUAAUUAGUCUGCAUGCCGCCGGGCGCCAUGCCUGCAGGUCGACUCUAGAAAACAUG,binding signal,[1],3.59 log2 enrichment (interaction score)
GGCUAGAACUAGUGGAUCCCCCGGCGCCCGGCGGCUCGAGCCCGGGUAAGUGAAAAUAGUCUGCAUGCCGCCGGGCGCCAUGCCUGCAGGUCGACUCUAGAAAACAUG,binding signal,[2],2.57 log2 enrichment (interaction score)
GGCUAGAACUAGUGGAUCCCCCGGCGCCCGGCGGCUCGAGCCCGGGUAAGCGUAAAUAGUCUGCAUGCCGCCGGGCGCCAUGCCUGCAGGUCGACUCUAGAAAACAUG,binding signal,[3],4.23 log2 enrichment (interaction score)
same,binding signal,[4],4.05 log2 enrichment (interaction score)
same,binding signal,[5],4.43 log2 enrichment (interaction score)
GGCUAGAACUAGUGGAUCCCCCGGCGCCCGGCGGCUCGAGCCCGGGUAAGUGUAAAUAGUCUGCAUGCCGCCGGGCGCCAUGCCUGCAGGUCGACUCUAGAAAACAUG,binding signal,[4],2.47 log2 enrichment (interaction score)
same,binding signal,[6],2.96 log2 enrichment (interaction score)
GGCUAGAACUAGUGGAUCCCCCGGCGCCCGGCGGCUCGAGCCCGGGUAAGUGUAAAAAGUCUGCAUGCCGCCGGGCGCCAUGCCUGCAGGUCGACUCUAGAAAACAUG,binding signal,[7],5.92 log2 enrichment (interaction score)
same,binding signal,[8],3.51 log2 enrichment (interaction score)
GGCUAGAACUAGUGGAUCCCCCGGCGCCCGGCGGCUCGAGCCCGGGUAAGUGUAAAGAGUCUGCAUGCCGCCGGGCGCCAUGCCUGCAGGUCGACUCUAGAAAACAUG,binding signal,[8],4.57 log2 enrichment (interaction score)

# — PMC8384837, “Expanding the binding specificity for RNA recognition by a PUF domain”
